Measurements: PubChem BioAssay

Experiments:
[1] = tested on: Botulinum neurotoxin type F light chain protease (Clostridium botulinum); experiment: Botulinum neurotoxin type F light chain protease inhibition, multiplex microsphere flow cytometry, validation set (AID 588459); details: multiplex microsphere protease substrate cleavage assay, at 10 µM, active compounds read high
[2] = target: Botulinum neurotoxin type A (Clostridium botulinum) (UniProt P0DPI0); experiment: BoNT/A light chain protease inhibitors, biochemical, multiplex microsphere flow cytometry, validation set (AID 588460); details: at 10 µM, active compounds read high
Botulinum neurotoxin type A (Clostridium botulinum), sequence (P0DPI0 whole entry, looked up): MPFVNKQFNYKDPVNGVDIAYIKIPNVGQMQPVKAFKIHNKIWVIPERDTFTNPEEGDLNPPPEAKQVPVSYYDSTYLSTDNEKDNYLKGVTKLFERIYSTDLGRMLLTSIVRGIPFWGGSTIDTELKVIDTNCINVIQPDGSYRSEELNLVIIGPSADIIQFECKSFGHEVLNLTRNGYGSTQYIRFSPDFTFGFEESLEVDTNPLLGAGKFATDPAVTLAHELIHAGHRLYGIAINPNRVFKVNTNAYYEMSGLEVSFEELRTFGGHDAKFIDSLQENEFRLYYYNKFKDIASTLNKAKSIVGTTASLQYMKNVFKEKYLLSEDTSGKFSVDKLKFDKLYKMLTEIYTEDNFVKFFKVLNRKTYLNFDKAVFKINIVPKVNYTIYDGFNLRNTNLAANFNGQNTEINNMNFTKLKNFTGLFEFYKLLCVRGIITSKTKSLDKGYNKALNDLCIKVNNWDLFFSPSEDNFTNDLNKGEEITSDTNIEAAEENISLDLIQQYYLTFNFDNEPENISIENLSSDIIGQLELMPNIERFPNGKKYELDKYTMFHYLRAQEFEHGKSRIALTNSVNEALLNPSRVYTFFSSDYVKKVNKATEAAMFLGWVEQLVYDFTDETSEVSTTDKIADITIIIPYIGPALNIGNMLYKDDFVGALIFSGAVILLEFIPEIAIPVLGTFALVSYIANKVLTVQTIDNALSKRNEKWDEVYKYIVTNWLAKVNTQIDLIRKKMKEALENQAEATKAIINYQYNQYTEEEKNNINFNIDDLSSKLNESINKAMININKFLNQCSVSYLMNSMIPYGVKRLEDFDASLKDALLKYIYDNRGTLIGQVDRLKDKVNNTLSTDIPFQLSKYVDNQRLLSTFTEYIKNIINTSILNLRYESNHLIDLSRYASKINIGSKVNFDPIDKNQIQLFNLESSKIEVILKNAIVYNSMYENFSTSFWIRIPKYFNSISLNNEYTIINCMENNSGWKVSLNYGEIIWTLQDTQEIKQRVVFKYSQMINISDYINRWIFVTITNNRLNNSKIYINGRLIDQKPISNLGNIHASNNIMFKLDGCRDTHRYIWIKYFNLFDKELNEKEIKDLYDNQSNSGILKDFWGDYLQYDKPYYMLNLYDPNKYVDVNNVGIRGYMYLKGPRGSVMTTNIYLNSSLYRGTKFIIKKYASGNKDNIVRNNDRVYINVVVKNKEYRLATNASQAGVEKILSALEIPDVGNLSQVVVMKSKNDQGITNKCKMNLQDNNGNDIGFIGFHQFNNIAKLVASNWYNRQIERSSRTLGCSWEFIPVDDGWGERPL

[3] = target: Lethal factor (Bacillus anthracis) (UniProt P15917); experiment: Lethal factor protease inhibitors, Bacillus anthracis, multiplex microsphere cleavage assay, validation set (AID 588461); details: flow cytometry, at 10 µM, active compounds read high
Lethal factor (Bacillus anthracis), sequence (P15917 whole entry, looked up): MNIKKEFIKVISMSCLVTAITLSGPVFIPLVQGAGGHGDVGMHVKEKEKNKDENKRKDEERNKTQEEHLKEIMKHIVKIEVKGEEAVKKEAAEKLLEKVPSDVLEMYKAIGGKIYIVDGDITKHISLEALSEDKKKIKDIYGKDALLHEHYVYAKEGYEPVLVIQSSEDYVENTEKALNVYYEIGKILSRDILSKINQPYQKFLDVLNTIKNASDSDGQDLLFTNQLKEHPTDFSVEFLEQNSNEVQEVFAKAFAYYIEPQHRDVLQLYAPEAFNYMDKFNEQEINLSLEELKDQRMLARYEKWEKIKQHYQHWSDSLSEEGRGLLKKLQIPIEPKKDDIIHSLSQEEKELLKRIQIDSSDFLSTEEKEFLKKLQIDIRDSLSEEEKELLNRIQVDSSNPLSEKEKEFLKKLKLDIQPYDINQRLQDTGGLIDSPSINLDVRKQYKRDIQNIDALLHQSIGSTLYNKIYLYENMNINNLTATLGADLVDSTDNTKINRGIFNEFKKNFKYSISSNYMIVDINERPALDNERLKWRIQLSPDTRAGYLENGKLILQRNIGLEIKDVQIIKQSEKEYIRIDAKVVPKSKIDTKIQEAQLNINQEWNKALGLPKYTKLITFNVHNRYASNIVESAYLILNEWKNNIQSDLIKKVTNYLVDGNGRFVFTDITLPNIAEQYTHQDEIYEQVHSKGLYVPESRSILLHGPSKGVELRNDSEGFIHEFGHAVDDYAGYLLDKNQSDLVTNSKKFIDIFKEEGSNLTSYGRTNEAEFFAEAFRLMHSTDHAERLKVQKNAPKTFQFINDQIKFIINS

Measured: inhibition

CCn1c(O)c(/C=C2\C=Nc3ccccc32)sc1=O
inactive: [1] 2.3% | [2] 0.3% | [3] -0.8%

COc1cc2cc(C)nc(Cc3cccc4ccccc34)c2cc1OC
inactive: [1] 5.3% | [2] 1.3% | [3] 3.2%

COc1cc(C(=O)Nc2cccc(-c3nnc(-c4ccco4)o3)c2)ccc1OC(C)=O
inactive: [1] 3.1% | [2] 2.1% | [3] 0.6%

COc1ccc2c(=O)c(-c3cnn(-c4ccccc4)c3)c(C)oc2c1
inactive: [1] -2.2% | [2] 0.9% | [3] 1.4%

CSc1ccc2c(c1)N(CCC1CCCCN1C)c1ccccc1S2 (stereo not drawn)
inactive: [1] -0.1% | [2] -0.8% | [3] -7%

CN1CC2CCCC3(C1)C(=O)NC1(CCCCC1)N=C23 (stereo not drawn)
inactive: [1] 2.2% | [2] -0.6% | [3] -5.3%

O=C1N=c2ccccc2=C1c1[nH]c(=S)[nH]c1O
inactive: [1] 3.3% | [2] -0.7% | [3] 7%

CCOC(=O)C1CCCN(Cc2nc(Cc3cccc(F)c3)no2)C1 (stereo not drawn)
inactive: [1] 0.1% | [2] -0.4% | [3] 0.6%

Cc1ccc2c(c1)c1c(n2C)C(=O)CCC1
inactive: [1] -1.5% | [2] -1% | [3] 3.3%

CCOC(=O)N1CCc2[nH]c3ccc(C)cc3c2C1
inactive: [1] -1.2% | [2] -1.6% | [3] 1.9%

CC(C(=O)O)c1ccc(-c2ccccc2)c(F)c1 (stereo not drawn)
inactive: [1] 5.7% | [2] 0.5% | [3] 5.7%

C[C@]12CC[C@H]3[C@@H](CCC4=CC(=O)CC[C@@]43C)[C@@H]1CC[C@@H]2C(=O)CO
inactive: [1] 3.9% | [2] -2.4% | [3] -10%

Cc1ccc2[nH]c(=O)c(Cc3ccccc3)c(O)c2c1
inactive: [1] 0.6% | [2] -0.4% | [3] 2.6%

CCc1nc2ccccc2c(NC(=O)CN2CC(C)CC(C)C2)c1C (stereo not drawn)
inactive: [1] -2% | [2] 0.8% | [3] 0.9%

Nc1ccc(S(=O)(=O)c2ccc(N)cc2)cc1
inactive: [1] -2.8% | [2] -2.5% | [3] 4.9%

Cc1cc(C(=O)NC(CC(C)C)C(=O)O)cc(C)c1[N+](=O)[O-] (stereo not drawn)
inactive: [1] -4.1% | [2] -0.3% | [3] -5.7%

CC1(C)CC(=O)C(C2(O)C(=O)Nc3ccccc32)CO1 (stereo not drawn)
inactive: [1] -0.1% | [2] -1.6% | [3] -6%

CN(C)CCOc1ccc(Cl)cc1C(C)(C)C
inactive: [1] -7.7% | [2] -2.2% | [3] -7.1%

COc1cccc(OCc2cc(C3Nc4ccccc4C(=O)N3Cc3ccco3)ccc2OC)c1 (stereo not drawn)
inactive: [1] -1% | [2] 0.9% | [3] -2.1%

NC(=O)c1ccccc1O
inactive: [1] -3.5% | [2] -1.1% | [3] 2.5%

CCCNC(C)C(=O)Nc1ccccc1C (stereo not drawn)
inactive: [1] 0.2% | [2] 0.2% | [3] -4.8%

CN=C1c2cc3cc(OC)ccc3n2CCN1C
inactive: [1] -1.5% | [2] -0.6% | [3] -0.1%

O=C(Nc1nc2ccccc2s1)c1ccc(F)cc1
inactive: [1] -5.1% | [2] -1.5% | [3] -5.8%

O=C(OCC1CCCN2CCCCC12)c1ccc2c(c1)OCO2 (stereo not drawn)
inactive: [1] -1.9% | [2] -1.6% | [3] -6.7%

CC(=O)C1=C(O)C(=O)N(CC(=O)O)C1c1ccccc1Cl (stereo not drawn)
inactive: [1] -1.5% | [2] -0.5% | [3] -3%

CC(C)CN1CCN(Cc2ccc(C#CC(C)(C)O)cc2)CC1CCO (stereo not drawn)
inactive: [1] 3.7% | [2] -1.1% | [3] -2.1%

C=CCOC(=O)C1=C(C)NC(=O)NC1/C=C/c1ccccc1OC (stereo not drawn)
inactive: [1] 1% | [2] 0.4% | [3] -0.8%

CCOc1ccc(C(=O)Nc2ccc(N3CCN(C(C)=O)CC3)cc2)cc1[N+](=O)[O-]
inactive: [1] 1.6% | [2] 0% | [3] 0.9%

CC1(C)Cc2ccccc2-c2nc(-c3ccccc3)oc(=O)c21
inactive: [1] -1.9% | [2] 0% | [3] -0.2%

CC(C)=CCC/C(C)=C/CC/C(C)=N/O
inactive: [1] -1.6% | [2] -0.4% | [3] 4.1%

c1cnc(N2CCN(Cc3ccc4c(c3)OCO4)CC2)nc1
inactive: [1] -2.3% | [2] -1.4% | [3] -5.5%

Cc1ccc(CSCC(=O)N2CCCC2)cc1
inactive: [1] 2.8% | [2] -0.3% | [3] 0%

O=C(Cc1ccccc1)NCC(=O)OCC(=O)c1ccccc1Cl
inactive: [1] 1% | [2] -2.5% | [3] -9.6%

O=C(O)/C=C/c1cnc[nH]1
inactive: [1] 1.9% | [2] -0.2% | [3] -0.5%

O=C(O)CCCN1C(=O)NC2NC(=O)NC21 (stereo not drawn)
inactive: [1] 0.1% | [2] -0.8% | [3] 0.4%

Cc1nc(-c2coc3c(CN(C)C)c(O)ccc3c2=O)cs1
inactive: [1] -2.2% | [2] -0.6% | [3] 10.3%

COc1ccc(OC)c(C(=O)c2coc3ccc(O)cc23)c1
inactive: [1] -0.5% | [2] -1.6% | [3] 7%

CC1=NN(c2ccccc2)C(=O)C1
inactive: [1] 1.1% | [2] -3% | [3] 1.8%

COc1cccc2c(O)cc(=O)n(C)c12
inactive: [1] -7.7% | [2] -0.5% | [3] -8.1%

CC(C)CC(=O)Nc1ccc2oc(-c3ccncc3)nc2c1
inactive: [1] 1.4% | [2] 0.3% | [3] -2.1%

C/C=C/c1ccc(OCCCCN2CC(C)CC(C)C2)c(OC)c1 (stereo not drawn)
inactive: [1] 3.1% | [2] -0.5% | [3] -6%

CC1CC(OC(=O)C(O)c2ccccc2)CC(C)(C)N1C (stereo not drawn)
inactive: [1] -2.4% | [2] -1.7% | [3] -6.1%

CCc1ccc(/C=C2\Oc3cc(OC(=O)N4CCOCC4)ccc3C2=O)cc1
inactive: [1] 0.7% | [2] -0.2% | [3] 0.7%

CCC12CN3CC(CC)(CN(C1)C31C(=O)N(C)c3ccc(C)cc31)C2=O (stereo not drawn)
inactive: [1] -1.6% | [2] 0.1% | [3] -7.3%

Nc1ccc(S(=O)(=O)NC(=O)c2ccccc2)cc1
inactive: [1] 1.2% | [2] 1.3% | [3] -2.7%

CC(C)NS(=O)(=O)c1ccc(OCC(=O)Nc2cccc(F)c2)cc1
inactive: [1] -3.9% | [2] -0.3% | [3] -0.8%

Cc1ccc([N+](=O)[O-])cc1NC1OC(CO)C(O)C1O (stereo not drawn)
inactive: [1] 1.5% | [2] -1.1% | [3] -1.7%

COC(=O)CN1CC(=O)N(c2ccccc2)C1=S
inactive: [1] -0.8% | [2] 0% | [3] -1%

Cc1nc2ccccc2n1CC(=O)NC1CCCC1
inactive: [1] -0.9% | [2] -0.2% | [3] -4.4%

COc1ccc(-c2nc(C)c(C(C)=O)n2O)cc1OC
inactive: [1] -3.6% | [2] -1.6% | [3] -3.9%

N#C/C(=C\c1ccc(O)c(O)c1)C(=O)NCCCc1ccccc1
inactive: [1] 1.8% | [2] 1.2% | [3] -2.8%

COc1ccc(CC(=O)Nc2cccc(C(=O)Nc3ccccc3C(=O)O)c2)cc1OC
inactive: [1] -5.3% | [2] -3.3% | [3] 1.8%

Cc1oc(/C=N/NC(=O)CC2(C)OCCO2)cc1Br
inactive: [1] 3.9% | [2] 0.6% | [3] 3.2%

COC(=O)c1[nH]c2ccccc2c1NC(=O)CN1CCN(C/C=C/c2ccccc2)CC1
inactive: [1] -2.6% | [2] -1.4% | [3] -4.7%

CC1CCCc2sc3ncn(N)c(=N)c3c21 (stereo not drawn)
inactive: [1] 0.9% | [2] 0.3% | [3] -1.1%

COC(=O)C1=C(C)NC(C)=C([N+](=O)[O-])C1c1ccccc1C(F)(F)F (stereo not drawn)
inactive: [1] -0.4% | [2] -1% | [3] -11.2%

CC(C(=O)O)c1ccc(N2Cc3ccccc3C2=O)cc1 (stereo not drawn)
inactive: [1] 1.4% | [2] -1.6% | [3] -4.3%

COc1ccccc1NC(=O)Cn1c(C)cc(=O)c2cccc(OC)c21
inactive: [1] -1.1% | [2] -0.9% | [3] -0.2%

CC(=O)SC1CC2=CC(=O)CCC2(C)C2CCC3(C)C(CCC34CCC(=O)O4)C12 (stereo not drawn)
inactive: [1] 0% | [2] 0.1% | [3] -5.9%

CC(NCCc1ccc(O)cc1)C(O)c1ccc(O)cc1 (stereo not drawn)
inactive: [1] 1.6% | [2] -0.5% | [3] -3.1%

COC(=O)[C@H]1[C@H]2C[C@@H]3c4[nH]c5cc(OC)ccc5c4CCN3C[C@H]2C[C@@H](OC(=O)c2ccc(N)cc2)[C@@H]1OC
inactive: [1] -4.7% | [2] -2.3% | [3] -32.8%

Cc1ccc2[nH]c3c(c2c1)CCNC3=O
inactive: [1] -0.6% | [2] -0.5% | [3] -6.6%

Cc1cccc2c(=O)n3c(nc12)CCCCC3
inactive: [1] 0.4% | [2] -1.4% | [3] -10.4%

COc1ccccc1N1C(=O)C2CC(C)=C(C)CC2C1=O (stereo not drawn)
inactive: [1] -2.6% | [2] -0.4% | [3] 3.9%

COc1cc2c(cc1OC)-c1nnc(C)n1C(C)(C)C2
inactive: [1] 0.7% | [2] 0.2% | [3] -2.5%

CC(=O)OC(C)C[N+](C)(C)C (stereo not drawn)
inactive: [1] 0.7% | [2] 0.6% | [3] -5.8%
